Inhibition data for 13 compounds are collected here from ChEMBL document CHEMBL1157539, “Thousands of chemical starting points for antimalarial lead identification” (Nature, 2010).

In one assay the test system is Plasmodium falciparum. In words: GSK_TCMDC: Inhibition of Plasmodium falciparum Dd2 in whole red blood cells, using parasite LDH activity as an index of growth. Test compounds present at 2uM. In kind it is functional.
The Inhibition is the relative decrease from the control value, in per cent. A lower Inhibition goes with a weak effect. Take `SC(=Nc1ccc2c(c1)OCCO2)NN=Cc1ccccn1`: the Inhibition stood at 33%.
Regarding `CN(C)CCOc1cc(NC(=O)Nc2ccc(-c3ccncc3)c(Cl)c2)ccc1I`, the Inhibition amounted to 100%.
Regarding `O=C(Nc1cccc(-c2ccc(-c3nc4cc(C(F)(F)F)ccc4[nH]3)cc2)c1)c1c[nH]cn1`, the Inhibition is listed as 21%.
On to `Cc1cc(C(F)(F)F)n2nc(C(=O)N(Cc3cncn3Cc3cccc(F)c3)CC3CC3)cc2n1`, for which the Inhibition worked out at 92%.

The subject of another assay is HepG2. The experiment in a line: GSK_TCMDC: Percent inhibition of human HepG2 cell line. Test compounds present at 10uM. In kind it is functional.
`COc1ccc2nc3cc(Cl)ccc3c(NCCCCCCNc3c4ccc(Cl)cc4nc4ccc(OC)cc34)c2c1.Cl.Cl.Cl.Cl` yielded an Inhibition of 20%.
On the same count and under the same terms, the result for `O=C(C1COc2ccccc2O1)N(CCCn1ccnc1)Cc1csc(-c2ccc(CNCc3ccccc3)cc2)n1.O=C(O)C(F)(F)F` (stereo not drawn) reads 15%; that for `COc1ccc(CN(C)CCCc2ccc(NC(=O)Cc3ccc4nc(-c5ccccc5)ccc4c3)cc2)cc1OC`, 10%; that for `CC(=O)c1cccc(S(=O)(=O)NCCCNc2nc3cc(C)cc(C)c3cc2C#N)c1`, 11%.
For `COc1cccc(NC(=O)c2cc(Br)cc(N3CCN(c4ccncc4)CC3)c2)c1.O=C(O)C(F)(F)F`, the Inhibition came out at 30%.
In turn, `CN1CCN(c2ccnc3ccc(NC(=O)Nc4ccc(Cl)c(Cl)c4)cc23)CC1` had an Inhibition of 0%.
`CCCNCc1ccc(-c2ccc(CN(Cc3cnc(C)cn3)C(=O)/C=C/c3ccccc3C)cc2)nc1.O=C(O)C(F)(F)F` gave an Inhibition of 7%.
Still for that read-out and setting: the result for `OC(CNCc1ccccc1OCc1ccccc1)c1cccc(Cl)c1` (stereo not drawn) reads 0%; that for `Cc1cc(N[C@@H](CC(C)C)C(=O)Nc2ccccc2)nc(NCCc2ccc(F)cc2)n1.O=C(O)C(F)(F)F`, 8%.
